Sampled rows, rich in hits. Any-hit rate of the full collection: about 19%.
ELG1 DNA repair: blocks ELG1-dependent DNA repair in HEK293T cells. HEK293T ELG1-luciferase reporter, luminescence, 16 h; DNA damage induced by 5-fluorouridine. Potency, µM (doses to about 46.1 µM), for inactives: at the highest dose activity change, negative = inhibition, most hits filed as inhibitors. actives 2.3% (n = 330,000); further: potency means the concentration at half of the fitted maximal effect; nearly all actives have a fitted effect of over 55% in size
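Reporter activity after DNA damage by 5-fluorouridine is monitored. Compound-treated cells incubate 16 hr at 37 °C, then ONE-Glo is added for 30 min before luminescence reading.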
IL1B secr inh: blocks inflammasome-driven IL-1 beta release. THP-1 LPS/ATP IL-1B secretion, AlphaLISA, 16 h; hits give low values. activity change, % at 57.5 µM. actives 4.7% (n = 360,000). AID 743279; in the data active means activity change below about -50%; inconclusive means mostly about -30% to -49%
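Secreted IL-1B measured by AlphaLISA bead assay after 16 h compound exposure of THP-1 cells; compounds (final up to 57.5 uM) added 1 h before LPS (250 ng/mL) and ATP (1.25 mM) stimulation; lower signal means less secretion.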
HT1080-NT tox: kills 2HG-producing HT-1080-NT fibrosarcoma cells | HT-1080-NT fibrosarcoma viability, CellTiter-Glo ATP luminescence, 48 h | Potency, µM (doses to about 46.1 µM), without a hit: at the top dose activity, negative = less viability, actives largely listed as cytotoxic | actives 1.6% (n = 360,000) | AID 686970;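 further: NT is the 2HG producing partner of a matched IDH1 knockdown line; potency means the concentration at half of the fitted maximal effect; 0% = DMSO-treated cells and -100% = media-only wells without cells; nearly all actives have a fitted effect of over 55% in size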
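Viability by CellTiter-Glo luminescence after 48 h compound exposure at 37C of HT-1080-NT cells (750/well, RPMI, 5% FBS). % activity scaled between DMSO wells and medium-only wells, then curve-fitted and categorized by curve class.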
HT1080 IDH1KD tx: kills HT-1080 cells with IDH1 knockdown | HT-1080 IDH1 knockdown viability, ATP luminescence, 48 h | Potency, µM (top dose mostly 46.1 µM), without a hit: at the highest dose activity, negative = toxicity, hits mostly cytotoxic | actives 2% (n = 360,000);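 further: potency means the concentration at half of the fitted maximal effect; 0% = DMSO wells and -100% = cell-free medium wells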
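Knockdown cells (IDH1KD HT-1080) received compounds 2 h after plating at 750 cells/well and were kept 48 h at 37 °C in 5% FBS RPMI. A CellTiter-Glo luminescence read gave % activity for curve fitting.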
TDP1 cell CPT: growth inhibition of DT40 Tdp1-/-;hTDP1 cells with camptothecin (screen for TDP1 inhibitors); actives 12% (n = 420,000); chicken DT40 Tdp1-/-;hTDP1 cells + 20 nM CPT, ATP luminescence, 48 h; Potency, µM (doses to about 46.2 µM), for inactives: at the top dose activity change, negative = growth inhibition, usual class: inhibitors; AID 686979; further: potency means the concentration at half of the fitted maximal effect; nearly all actives have a fitted effect of over 55% in size
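Cell growth measured by CellTiter-Glo luminescence after a minimum 48 h, 37 C compound exposure with 20 nM CPT in Tdp1-knockout DT40 cells stably expressing hTDP1, seeded 400/well; qHTS titration format.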
TDP1 cell noCPT: qHTS for Inhibitors of human tyrosyl-DNA phosphodiesterase 1 (TDP1): qHTS in cells in absence of CPT; DT40 Tdp1-/- hTDP1 cells, no CPT, ATP luminescence, 48 h; Potency, µM (top dose mostly 46.2 µM), inactives show at the highest dose activity change, negative = growth inhibition, actives largely listed as inhibitors; actives 15% (n = 420,000); AID 686978, 2013; further: potency means the concentration at half of the fitted maximal effect; nearly all actives have a fitted effect of over 55% in size
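Camptothecin absent (DMSO only). Human TDP1-complemented DT40 knockout cells, 400 cells/well, 37 °C for minimum 48 hr; ATP measured via CellTiter-Glo, 30 min dark incubation, luminescence.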
Starred values were filed as active, the others as inactive; i = inactive; ? = inconclusive; . = no result shown; [ ] = remark or other dose. Unless noted, the call rests on the fitted dose curve; in most records, active means well fitted curve in the direction sought with a large enough effect; inconclusive means small, poorly fitted or top-dose-only effect, or another doubt; inactive means no such curve, though single readings can be large; an effect the other way counts as inactive or inconclusive. Unless noted, on the % scale 0 is the no-effect control and ±100 the full control effect.

SMILES	ELG1 DNA repair	IL1B secr inh	HT1080-NT tox	HT1080 IDH1KD tx	TDP1 cell CPT	TDP1 cell noCPT
COc1ccc(S(=O)(=O)N2CCOCC2)cc1NC(=O)CN1CCC(Cc2ccccc2)CC1	?	i	-15%	-20%	16µM*	16µM*
Cc1ccc(-n2ncc3c(SCc4cccnc4)ncnc32)c(C)c1	?	-13	?	?	16µM*	12µM*
CCc1ccc(-c2nc(CSCC(=O)NCc3ccccc3OC)c(C)o2)cc1	.	.	.	.	21µM*	16µM*
CCn1c(=N)n(CC(=O)c2cccc([N+](=O)[O-])c2)c2ccccc21	?	-27	4%	1%	?	21µM*
COc1ccc(CNC(=O)C2Cc3c(-c4ccc5c(c4)OCO5)ccnc3O2)cc1OC (centres undefined)	.	-5	?	?	18µM*	12µM*
COc1ccc(CCNCC(C)c2ccccc2)cc1 (centres undefined)	4%	-7	15%	0%	-10%	-20%
Cc1nc(Nc2ncc(C(=O)Nc3c(C)cccc3Cl)s2)cc(N2CCN(CCO)CC2)n1	.	.	.	.	2.1µM*	2.4µM*
COC(=O)c1sc(Nc2ccccc2)nc1C	?	9	-2%	12%	-18%	-10%
CCN(CC)c1ccc(S(=O)(=O)N2CCOCC2)cc1NC(=O)COC(=O)c1cccnc1SC	-26%	0	-1%	4%	?	16µM*
COc1ccc(N(C(=O)c2snc(C(N)=O)c2N)C(C(=O)NC2CCCC2)c2ccc3ncccc3c2)cc1 (centres undefined)	-14%	-20	-19%	-12%	?	-22%
COc1ccccc1N1CCN(C(=O)c2cc3c(=O)n4cccc(C)c4nc3s2)CC1	?	48	-10%	-1%	-4%	?
O=C1OC[C@H]2CCCN2C(=O)[C@@H](CC(=O)N(CCO)Cc2ccccc2)C/C=C\CC[C@@H]1Cc1ccc(F)cc1	?	-9	1%	2%	18µM*	21µM*
COc1ccc(-c2nc(CNS(=O)(=O)c3ccc(F)cc3)cs2)cc1	.	.	.	.	?	18µM*
COCCNC(=O)Cn1cc(C(=O)c2ccco2)c2ccccc21	6%	8	-2%	0%	18%	1%
Cc1ccc(C)n1-c1ccc(N2CCOCC2)c(Br)c1	?	?	?	?	18µM*	15µM*
O=C(CN1CCCCCC1)Nc1ccc(Oc2ccccc2)cc1	1%	?	?	?	10%	?
C[C@@H]1CN([C@H](C)CO)C(=O)CCCn2cc(nn2)CO[C@H]1CN(C)C(=O)Nc1ccc2c(c1)OCO2	.	19	11%	9%	13%	-28%
CCN1C(=NCCOC)N[C@@H](c2ccccc2)[C@H](C(=O)OC)[C@H]1C	?	5	21%	-3%	?	-1%
O=C(Nc1ccccc1Cl)NC1CCCCCCC1	?	-15	17%	-1%	-14%	9%
COc1ccc(NC(=O)CSc2nc3ccncc3[nH]2)c(OC)c1	-1%	19	-7%	4%	23µM*	9.2µM*
COc1ccc(C(C)NC(=S)NCc2ccc(F)cc2)cc1 (centres undefined)	3%	22	-17%	-10%	18µM*	?
CCCCN(Cc1cc2ccccc2[nH]c1=O)S(=O)(=O)c1ccc(C)cc1	?	-12	-9%	-12%	?	23µM*
Cc1nc2ccc(S(=O)(=O)N(CC(=O)Nc3ccc(Cl)cc3)Cc3ccccc3)cc2s1	.	.	.	.	?	15µM*
Cc1ccc(NC(=O)c2cnn(-c3ccccc3)c2C)c(C)c1	?	-67*	14%	6%	?	?
Cc1ccccc1CS(=O)(=O)CCC(=O)NCCCN1CCN(c2ccccc2F)CC1	-11%	-5	-9%	-11%	?	?
SMILES	ELG1 DNA repair	IL1B secr inh	HT1080-NT tox	HT1080 IDH1KD tx	TDP1 cell CPT	TDP1 cell noCPT
Cc1nn(C2CCS(=O)(=O)C2)c(C)c1CN(C)C(=O)c1ccc(S(=O)(=O)N(C)C)cc1 (centres undefined)	0%	22	7%	0%	9%	2%
C/C(=N\NC(=O)CSc1nc(C)cc(C)n1)c1ccc([N+](=O)[O-])cc1	6%	41	-5%	-2%	-18%	?
CN(c1ccc(F)cc1)S(=O)(=O)c1ccc(Cl)c(C(=O)NCc2ccco2)c1	?	13	10%	2%	?	?
CCOc1ccc(-c2cn3c(n2)sc2cc(C(=O)NC4CCCc5ccccc54)ccc23)cc1 (centres undefined)	.	.	.	.	12µM*	5.2µM*
O=c1c2cc(F)ccc2sn1-c1ccccc1	?	-2	?	?	1.8µM*	2.1µM*
Cn1c(=O)[nH]c(=O)c2c1nc(Br)n2C/C=N/Nc1ccccc1	?	-3	3.7µM*	5.8µM*	-28%	-14%
Cc1ccc(O)c(NC(=O)C2CC(c3cccc(Br)c3)=NO2)c1 (centres undefined)	9%	-5	-11%	-14%	9%	-13%
CS(=O)(=O)CCC(C(=O)OCc1ccc(Cl)cc1)N1C(=O)c2ccccc2C1=O (centres undefined)	-4%	0	-5%	-1%	1%	?
Cc1ccc(S(=O)(=O)N(Cc2cc3ccc(C)cc3[nH]c2=O)c2ccccc2)cc1	9%	17	3%	-1%	?	?
CC[C@H]1OC(=O)[C@H](C)[C@@H](O[C@H]2C[C@@](C)(OC)[C@@H](O)[C@H](C)O2)[C@H](C)[C@@H](O[C@@H]2O[C@H](C)C[C@H](N(C)C)[C@H]2O)[C@](C)(O)C[C@@H](C)C(=NOCOCCOC)[C@H](C)[C@@H](O)[C@]1(C)O	3%	-14	.	.	?	7.3µM*
CCOC(=O)c1oc2ccccc2c1NC(=O)c1cccc(OC)c1	?	-19	7%[9.24 µM]	-17%	13µM*	18µM*
S=c1[nH]nc(COc2ccccc2)n1/N=C/C(Cl)=C/c1ccccc1	-23%	-91*	?	?	23µM*	16µM*
CC1(C(=O)NS(=O)(=O)c2ccc(C#N)cc2)CCN1C(=O)C1CCCCC1 (centres undefined)	.	9	?	22%	5%	-3%
O=C(Nc1ccc(OC(F)F)cc1)c1cc(S(=O)(=O)N2CCOCC2)ccc1N1CCCC1	.	-7	-9%	1%	?	-19%
CC(C)CNC(=O)C(=O)NCC1CCCN1S(=O)(=O)c1cccs1 (centres undefined)	-2%	21	4%	3%	9%	8%

Screening results deposited in PubChem by National Center for Advancing Translational Sciences (NCATS).
